This note sets out measurements from PubChem BioAssay.

Several values for one entry are separate records, joined by “and”; a condition that tells them apart may be missing. Equal entries are not always repeated.

The nature of one assay: sensitizers of A549 cells to miR-34 induction, primary screen, imaging, A549 dox-inducible miR-34, nuclei and caspase counts (AID 1347080). Further: test concentration not given here. As to conditions: A549 miR-34 inducible, Hoechst nuclei count, 48 h; measured here: relative caspase fold change +Dox/-Dox.
Consider `COc1cc(OC)c(C(=O)CCCN2CCCC2)c(OC)c1`, for which the fold change is 1.32 and 1.94 and 0.958.
On the same count and under the same terms, the result for `CC(C)[C@H](N)C(=O)OCCOCn1cnc2c(=O)[nH]c(N)nc21` reads 1.65.
Regarding `Cn1c(NCCN(CCO)CCCc2ccc([N+](=O)[O-])cc2)cc(=O)n(C)c1=O`, the fold change was 1.91 and 1.23.
On the same count and under the same terms, the result for `CCN1CCN(C(=O)N[C@@H](C(=O)N[C@@H]2C(=O)N3C(C(=O)O)=C(CSc4nnnn4C)CS[C@H]23)c2ccc(O)cc2)C(=O)C1=O` reads 1.41 and 1.35.
As for `CNNCc1ccc(C(=O)NC(C)C)cc1`, the fold change is 0.658 and 1.32 and 1.82.
The same measure, in the same setting: as for `CCOC(=O)[C@H](CCc1ccccc1)N[C@@H](C)C(=O)N1CCC[C@H]1C(=O)O`, the figure is 0.827 and 3.26 and 1.44.
The same measure, in the same setting: as for `O=NN(CCCl)C(=O)NC1CCCCC1`, the figure is 1.64 and 1.87.
Same read-out and setting: as for `COc1ccc(C(=O)CC(=O)c2ccc(C(C)(C)C)cc2)cc1`, the figure is 0.938 and 3.78; as for `NNc1nncc2ccccc12`, 1.23 and 1.05.
For the molecule `O=NN(CCCl)C(=O)NCCCl`, the fold change was 1.47 and 4.57.
Same read-out and setting: as for `Cc1cn[nH]c1`, the figure is 0.844 and 2.49.
On to `COc1ccc2cc3[n+](cc2c1OC)CCc1cc2c(cc1-3)OCO2`, for which the fold change was 1.68 and 1.22.
Same read-out and setting: the result for `COC1=C(OC)C(=O)C(CCCCCCCCCCO)=C(C)C1=O` reads 1.87 and 0.941 and 1.43; that for `COc1cc2c(N3CCN(C(=O)Nc4ccc(OC(C)C)cc4)CC3)ncnc2cc1OCCCN1CCCCC1`, 1.09 and 0.885; that for `Nc1nc(=S)c2[nH]cnc2[nH]1`, 0.96.
Same read-out and setting: as for `CCCN(CCC)C(=O)C(CCC(=O)O)NC(=O)c1ccccc1` (stereo not drawn), the figure is 0.941 and 0.892 and 4.08; as for `Oc1ccc(OCc2ccccc2)cc1`, 1.95 and 0.958; as for `CC(=O)O[C@]1(C(C)=O)CC[C@H]2[C@@H]3C=C(Cl)C4=CC(=O)[C@@H]5C[C@@H]5[C@]4(C)[C@H]3CC[C@@]21C`, 1.52 and 2.1.
The same measure, in the same setting: as for `CO[C@@H]1[C@@H](OC(N)=O)[C@@H](O)[C@H](Oc2ccc3c(O)c(NC(=O)c4ccc(O)c(CC=C(C)C)c4)c(=O)oc3c2C)OC1(C)C`, the figure is 1.98.
As to `CCOc1cc(N)c(Cl)cc1C(=O)NCC1CN(Cc2ccc(F)cc2)CCO1` (stereo not drawn), the fold change is 1.51 and 0.602.
On the same count and under the same terms, as for `Nc1ncnc2c1ncn2[C@@H]1O[C@H](CO)[C@@H](O)[C@H]1O`, the figure is 0.527.
On the same count and under the same terms, as for `CCN(CC)CCOc1ccc(/C(=C(\Cl)c2ccccc2)c2ccccc2)cc1`, the figure is 0.906; as for `Cc1ccc(S(=O)(=O)NC(=O)NN2CC3CCCC3C2)cc1` (stereo not drawn), 1.81 and 0.848 and 0.946; as for `CN(Cc1cc(Br)cc(Br)c1N)C1CCCCC1`, 0.942 and 3.08 and 1.05.
Still for that read-out and setting: as for `Cn1c(=O)c2c(ncn2C)n(C)c1=O`, the figure is 1.02 and 1.01.
In the case of `CN(Cc1cnc2nc(N)nc(N)c2n1)c1ccc(C(=O)N[C@@H](CCC(=O)O)C(=O)O)cc1`, the fold change is 1.22 and 0.656 and 1.41.

The same assay, now with this note: A549 miR-34 inducible, Hoechst nuclei count, 48 h; measured here: total cells with miR-34 induction; stronger effect = lower value.
Take `COc1cc(OC)c(C(=O)CCCN2CCCC2)c(OC)c1`: the cell count was 8900 and 10500 and 8390.
The same measure, in the same setting: as for `CC(C)[C@H](N)C(=O)OCCOCn1cnc2c(=O)[nH]c(N)nc21`, the figure is 9730; as for `Cn1c(NCCN(CCO)CCCc2ccc([N+](=O)[O-])cc2)cc(=O)n(C)c1=O`, 8810 and 9410.
On the same count and under the same terms, as for `CCN1CCN(C(=O)N[C@@H](C(=O)N[C@@H]2C(=O)N3C(C(=O)O)=C(CSc4nnnn4C)CS[C@H]23)c2ccc(O)cc2)C(=O)C1=O`, the figure is 7800 and 9270; as for `CNNCc1ccc(C(=O)NC(C)C)cc1`, 8930 and 9660 and 9580; as for `CCOC(=O)[C@H](CCc1ccccc1)N[C@@H](C)C(=O)N1CCC[C@H]1C(=O)O`, 8260 and 11300 and 10300.
The same measure, in the same setting: the result for `O=NN(CCCl)C(=O)NC1CCCCC1` reads 7170 and 7550; that for `COc1ccc(C(=O)CC(=O)c2ccc(C(C)(C)C)cc2)cc1`, 7480 and 11300.
As to `NNc1nncc2ccccc12`, the cell count is 10000 and 10300.
The same measure, in the same setting: as for `O=NN(CCCl)C(=O)NCCCl`, the figure is 8130 and 9540; as for `Cc1cn[nH]c1`, 10200 and 12000; as for `COc1ccc2cc3[n+](cc2c1OC)CCc1cc2c(cc1-3)OCO2`, 5700 and 4440.
The same measure, in the same setting: as for `COC1=C(OC)C(=O)C(CCCCCCCCCCO)=C(C)C1=O`, the figure is 8540 and 8000 and 9340; as for `COc1cc2c(N3CCN(C(=O)Nc4ccc(OC(C)C)cc4)CC3)ncnc2cc1OCCCN1CCCCC1`, 7400 and 5330; as for `Nc1nc(=S)c2[nH]cnc2[nH]1`, 1820.
Turning to `CCCN(CCC)C(=O)C(CCC(=O)O)NC(=O)c1ccccc1` (stereo not drawn), the cell count is 10500 and 8340 and 11300.
On the same count and under the same terms, as for `Oc1ccc(OCc2ccccc2)cc1`, the figure is 2470 and 5720.
Still for that read-out and setting: as for `CC(=O)O[C@]1(C(C)=O)CC[C@H]2[C@@H]3C=C(Cl)C4=CC(=O)[C@@H]5C[C@@H]5[C@]4(C)[C@H]3CC[C@@]21C`, the figure is 8890 and 7970.
On the same count and under the same terms, as for `CO[C@@H]1[C@@H](OC(N)=O)[C@@H](O)[C@H](Oc2ccc3c(O)c(NC(=O)c4ccc(O)c(CC=C(C)C)c4)c(=O)oc3c2C)OC1(C)C`, the figure is 10300; as for `CCOc1cc(N)c(Cl)cc1C(=O)NCC1CN(Cc2ccc(F)cc2)CCO1` (stereo not drawn), 7930 and 7020; as for `Nc1ncnc2c1ncn2[C@@H]1O[C@H](CO)[C@@H](O)[C@H]1O`, 10400.
On to `CCN(CC)CCOc1ccc(/C(=C(\Cl)c2ccccc2)c2ccccc2)cc1`, for which the cell count stood at 10700.
The same measure, in the same setting: as for `Cc1ccc(S(=O)(=O)NC(=O)NN2CC3CCCC3C2)cc1` (stereo not drawn), the figure is 8400 and 8080 and 10300; as for `CN(Cc1cc(Br)cc(Br)c1N)C1CCCCC1`, 8160 and 11000 and 9390.
The same measure, in the same setting: the result for `Cn1c(=O)c2c(ncn2C)n(C)c1=O` reads 9770 and 10600.
As to `CN(Cc1cnc2nc(N)nc(N)c2n1)c1ccc(C(=O)N[C@@H](CCC(=O)O)C(=O)O)cc1`, the cell count is 2980 and 3110 and 5280.

The same assay, now with this note: A549 miR-34 inducible, Hoechst nuclei count, 48 h; measured here: total cells without miR-34 induction.
With `COc1cc(OC)c(C(=O)CCCN2CCCC2)c(OC)c1`, the cell count is 10400 and 11000 and 9300.
Consider `CC(C)[C@H](N)C(=O)OCCOCn1cnc2c(=O)[nH]c(N)nc21`, for which the cell count was 11500.
On the same count and under the same terms, the result for `Cn1c(NCCN(CCO)CCCc2ccc([N+](=O)[O-])cc2)cc(=O)n(C)c1=O` reads 8920 and 10800.
Still for that read-out and setting: the result for `CCN1CCN(C(=O)N[C@@H](C(=O)N[C@@H]2C(=O)N3C(C(=O)O)=C(CSc4nnnn4C)CS[C@H]23)c2ccc(O)cc2)C(=O)C1=O` reads 9050 and 11000; that for `CNNCc1ccc(C(=O)NC(C)C)cc1`, 9640 and 10400 and 10900.
As for `CCOC(=O)[C@H](CCc1ccccc1)N[C@@H](C)C(=O)N1CCC[C@H]1C(=O)O`, the cell count was 9220 and 12900 and 11600.
Same read-out and setting: the result for `O=NN(CCCl)C(=O)NC1CCCCC1` reads 8750 and 8760; that for `COc1ccc(C(=O)CC(=O)c2ccc(C(C)(C)C)cc2)cc1`, 7740 and 13000; that for `NNc1nncc2ccccc12`, 9890 and 12600.
On the same count and under the same terms, as for `O=NN(CCCl)C(=O)NCCCl`, the figure is 8570 and 10600; as for `Cc1cn[nH]c1`, 10200 and 13300.
The same measure, in the same setting: as for `COc1ccc2cc3[n+](cc2c1OC)CCc1cc2c(cc1-3)OCO2`, the figure is 6200 and 4750.
For the molecule `COC1=C(OC)C(=O)C(CCCCCCCCCCO)=C(C)C1=O`, the cell count is 10200 and 9080 and 10500.
Same read-out and setting: as for `COc1cc2c(N3CCN(C(=O)Nc4ccc(OC(C)C)cc4)CC3)ncnc2cc1OCCCN1CCCCC1`, the figure is 8380 and 5450; as for `Nc1nc(=S)c2[nH]cnc2[nH]1`, 1580; as for `CCCN(CCC)C(=O)C(CCC(=O)O)NC(=O)c1ccccc1` (stereo not drawn), 9940 and 8900 and 13400.
Take `Oc1ccc(OCc2ccccc2)cc1`: the cell count was 3170 and 6340.
`CC(=O)O[C@]1(C(C)=O)CC[C@H]2[C@@H]3C=C(Cl)C4=CC(=O)[C@@H]5C[C@@H]5[C@]4(C)[C@H]3CC[C@@]21C`: the cell count is 9300 and 9380.
As for `CO[C@@H]1[C@@H](OC(N)=O)[C@@H](O)[C@H](Oc2ccc3c(O)c(NC(=O)c4ccc(O)c(CC=C(C)C)c4)c(=O)oc3c2C)OC1(C)C`, the cell count stood at 13600.
On the same count and under the same terms, the result for `CCOc1cc(N)c(Cl)cc1C(=O)NCC1CN(Cc2ccc(F)cc2)CCO1` (stereo not drawn) reads 9370 and 7370; that for `Nc1ncnc2c1ncn2[C@@H]1O[C@H](CO)[C@@H](O)[C@H]1O`, 12900.
Still for that read-out and setting: the result for `CCN(CC)CCOc1ccc(/C(=C(\Cl)c2ccccc2)c2ccccc2)cc1` reads 12300; that for `Cc1ccc(S(=O)(=O)NC(=O)NN2CC3CCCC3C2)cc1` (stereo not drawn), 9450 and 9180 and 11600.
Same read-out and setting: as for `CN(Cc1cc(Br)cc(Br)c1N)C1CCCCC1`, the figure is 8790 and 12200 and 10700; as for `Cn1c(=O)c2c(ncn2C)n(C)c1=O`, 10100 and 12300.
Consider `CN(Cc1cnc2nc(N)nc(N)c2n1)c1ccc(C(=O)N[C@@H](CCC(=O)O)C(=O)O)cc1`, for which the cell count is 2000 and 2580 and 4920.
